The nature of experiment [1]: antimalarial activity against Dd2 strain (AID 2302;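 active = growth inhibition above 50% at the single 2 µM test dose, taken to imply half-maximal potency below 2 µM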;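 note: 0% = DMSO untreated growth and 100% = chloroquine plus artemisinin killed control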). As to conditions: P. falciparum Dd2 in RBCs, LDH growth readout, 72 h; at 2 µM; active compounds read high.
Experiment [2] in a line: human hepatoma cell viability loss – ATP luminescence, cytotoxicity control for P. falciparum antimalarial project, primary screen (AID 2303;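 active = inhibition above 50%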;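 note: 0% = DMSO wells and 100% = digitonin-killed cells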). The conditions noted are these: HepG2 viability, 24-48 h, at 10 µM, active compounds read high.
The target of experiment [3] is L-lactate dehydrogenase (Plasmodium falciparum (isolate CDC / Honduras)) (UniProt Q27743). The experiment is described as follows: PfLDH activity inhibition – cell lysate, 3D7 strain, counter-screen for P. falciparum growth inhibition project (AID 2304).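 Note: 0% = vehicle and 100% = reference inhibitor.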 As to conditions: P. falciparum 3D7 crude extract, LDH APAD/NBT absorbance; at 2 µM; active compounds read high.
Sequence of L-lactate dehydrogenase (Plasmodium falciparum (isolate CDC / Honduras)) (Q27743 whole entry, looked up): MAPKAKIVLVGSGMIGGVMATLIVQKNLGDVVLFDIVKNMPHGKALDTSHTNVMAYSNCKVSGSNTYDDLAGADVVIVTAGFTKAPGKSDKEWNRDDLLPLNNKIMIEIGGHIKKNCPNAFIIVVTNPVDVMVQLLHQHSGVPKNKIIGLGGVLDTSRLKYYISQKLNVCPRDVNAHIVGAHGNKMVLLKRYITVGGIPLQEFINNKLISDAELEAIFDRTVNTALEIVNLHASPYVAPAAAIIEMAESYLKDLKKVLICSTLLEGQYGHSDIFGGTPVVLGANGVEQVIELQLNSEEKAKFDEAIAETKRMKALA
Experiment [4] in a line: inhibition of 3D7 malaria parasite growth – strain 3D7 (AID 2306).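 Note: 0% = DMSO wells and 100% = chloroquine plus artemisinin control wells.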 As to conditions: P. falciparum 3D7 erythrocytic growth, LDH absorbance, 72 h; at 2 µM; active compounds read high.
Experiment [5] deals with Calcium-dependent protein kinase 1 (Plasmodium falciparum (isolate 3D7)) (UniProt P62344). As to the kind of experiment: PfCDPK1 kinase inhibitors, biochemical, TCAMS library (AID 1159585; cut-off not given, nearly all actives have IC50 up to about 0.98 µM;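 note: inhibitors leave more ATP so luminescence rises with inhibition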). As to conditions: recombinant PfCDPK1, Kinase-Glo ATP depletion luminescence.
Sequence of Calcium-dependent protein kinase 1 (Plasmodium falciparum (isolate 3D7)) (P62344 whole entry, looked up): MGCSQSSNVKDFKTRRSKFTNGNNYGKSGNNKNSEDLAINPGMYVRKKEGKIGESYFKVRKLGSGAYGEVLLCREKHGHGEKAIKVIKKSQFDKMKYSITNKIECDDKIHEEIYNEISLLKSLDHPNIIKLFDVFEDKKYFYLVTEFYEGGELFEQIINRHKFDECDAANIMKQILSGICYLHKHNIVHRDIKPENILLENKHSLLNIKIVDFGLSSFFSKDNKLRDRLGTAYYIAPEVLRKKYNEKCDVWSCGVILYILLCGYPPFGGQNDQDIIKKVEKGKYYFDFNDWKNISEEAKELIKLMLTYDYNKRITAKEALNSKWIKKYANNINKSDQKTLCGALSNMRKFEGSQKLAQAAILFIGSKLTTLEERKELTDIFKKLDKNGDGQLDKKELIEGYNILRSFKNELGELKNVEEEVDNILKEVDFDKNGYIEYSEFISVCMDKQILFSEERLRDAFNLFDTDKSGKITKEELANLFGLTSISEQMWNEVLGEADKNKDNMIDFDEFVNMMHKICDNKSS
Experiment [6] addresses Plasmodium falciparum protein kinase 6 (PK6, PF3D7_1337100) (UniProt Q8IDW1). As to the kind of experiment: PfPK6 kinase inhibitors, biochemical, TCAMS library (AID 1159586). The conditions noted are these: recombinant PfPK6, Kinase-Glo ATP depletion luminescence. In general terms: Kinase-Glo reads ATP consumption through a luciferase reaction.
Experiment [7] deals with Protein kinase 7 (PK7), Plasmodium falciparum 3D7 (PF3D7_0213400) (UniProt Q7YTF7). The experiment is described as follows: inhibition of Plasmodium PK7 catalytic activity – biochemical, TCAMS antimalarial set, Kinase-Glo luminescence (AID 1159587). As to conditions: recombinant PfPK7, Kinase-Glo ATP depletion luminescence.
Sequence of Protein kinase 7 (PK7), Plasmodium falciparum 3D7 (PF3D7_0213400) (Q7YTF7 1-343): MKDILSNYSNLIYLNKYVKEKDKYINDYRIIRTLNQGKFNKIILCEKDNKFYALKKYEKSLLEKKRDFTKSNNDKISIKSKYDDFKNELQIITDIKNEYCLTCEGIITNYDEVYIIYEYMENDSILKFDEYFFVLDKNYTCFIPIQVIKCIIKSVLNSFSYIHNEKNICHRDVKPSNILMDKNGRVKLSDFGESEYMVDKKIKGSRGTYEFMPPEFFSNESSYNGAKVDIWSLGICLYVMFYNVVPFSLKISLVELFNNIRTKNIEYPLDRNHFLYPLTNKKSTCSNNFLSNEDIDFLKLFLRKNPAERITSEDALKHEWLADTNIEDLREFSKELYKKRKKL
Experiment [8] concerns the target Calcium-dependent protein kinase 4 (Plasmodium falciparum (isolate 3D7)) (UniProt Q8IBS5). As to the kind of experiment: PfCDPK4 kinase inhibitors, biochemical, TCAMS library (AID 1159588; cut-off not given, nearly all actives have IC50 up to about 0.91 µM). The conditions noted are these: recombinant PfCDPK4, Kinase-Glo ATP depletion luminescence.

A number with no mark means an inactive call. For some of these results: Entries with a potency or affinity are not part of this list. Calls of active or inactive are those of the source. Unless noted, the rule behind the calls is not given here.

This passage reports growth inhibition, inhibition and outcome results from PubChem BioAssay.

Sequence of Calcium-dependent protein kinase 4 (Plasmodium falciparum (isolate 3D7)) (Q8IBS5 whole entry, looked up): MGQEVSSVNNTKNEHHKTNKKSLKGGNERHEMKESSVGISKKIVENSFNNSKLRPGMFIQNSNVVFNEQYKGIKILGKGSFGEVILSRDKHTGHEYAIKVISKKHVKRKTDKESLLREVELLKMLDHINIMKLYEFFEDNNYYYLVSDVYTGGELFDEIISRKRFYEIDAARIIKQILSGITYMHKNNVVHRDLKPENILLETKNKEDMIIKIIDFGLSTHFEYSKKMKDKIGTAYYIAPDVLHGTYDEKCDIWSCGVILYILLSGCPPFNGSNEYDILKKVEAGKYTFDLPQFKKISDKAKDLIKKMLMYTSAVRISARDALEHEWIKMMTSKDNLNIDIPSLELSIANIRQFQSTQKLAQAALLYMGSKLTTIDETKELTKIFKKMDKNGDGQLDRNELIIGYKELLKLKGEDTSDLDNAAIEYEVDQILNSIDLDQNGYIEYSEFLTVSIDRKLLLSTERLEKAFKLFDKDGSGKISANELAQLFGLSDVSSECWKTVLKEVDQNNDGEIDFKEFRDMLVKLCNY
Sequence of Plasmodium falciparum protein kinase 6 (PK6, PF3D7_1337100) (Q8IDW1 1-305): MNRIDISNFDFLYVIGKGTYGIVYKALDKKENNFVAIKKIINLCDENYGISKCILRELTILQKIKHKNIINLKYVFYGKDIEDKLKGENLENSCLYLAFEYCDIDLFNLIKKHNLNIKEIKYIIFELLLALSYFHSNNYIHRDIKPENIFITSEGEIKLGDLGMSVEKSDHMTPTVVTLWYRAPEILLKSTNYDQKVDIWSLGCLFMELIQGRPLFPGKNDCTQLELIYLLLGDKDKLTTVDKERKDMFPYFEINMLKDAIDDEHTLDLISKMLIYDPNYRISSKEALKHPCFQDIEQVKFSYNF

What is called inhibition is the relative decrease from the control value, in per cent. With `Cc1ccccc1OCCCON1C(N)=NC(N)=NC1(C)C`, the growth inhibition in experiment [1] was 97% (active); in experiment [4] it was 95% (active). Besides, the inhibition is 66% (active) in experiment [2] and 4% in experiment [3]. Moreover, the outcome in experiment [5], in experiment [6], in experiment [7] and in experiment [8] was inactive.

On to `N#Cc1cccc(NC(=O)NC2CCN(CCCCCNC(=O)[C@@H]3C[C@H]3c3ccc(Cl)c(Cl)c3)CC2)c1`, for which the figures for the growth inhibition in experiment [1] and in experiment [4] were -2% and 102% (active), respectively. The results for the inhibition in experiment [2] and in experiment [3] were 36% and 3%, respectively. Also, the outcome in experiment [5], in experiment [6], in experiment [7] and in experiment [8] was inactive.

`Cc1[nH]cnc1Cc1ccc2c(c1O)c1ccccc1n2C`: the growth inhibition was 16% in experiment [1] and 90% (active) in experiment [4]. For the same compound, the inhibition in experiment [2] is 9%; in experiment [3] it was -2%. In addition, the result in experiment [5], in experiment [6], in experiment [7] and in experiment [8] was inactive.

For the compound `O=C(Nc1ccc2c(c1)CCN2C1CCN(Cc2cccc(F)c2F)C1)c1ccco1` (stereo not given), the figures for the growth inhibition in experiment [1] and in experiment [4] were 90% (active) and 87% (active), respectively. The inhibition was -4% in experiment [2] and 0% in experiment [3]. Moreover, the result in experiment [5], in experiment [6], in experiment [7] and in experiment [8] was inactive.

Consider `COc1cc(Cc2cnc(N)nc2N)c2c(c1OC)OC(C)(C)C=C2`, for which the growth inhibition is 2% in experiment [1] and 93% (active) in experiment [4]. In addition, the values for the inhibition in experiment [2] and in experiment [3] were 7% and -3%, respectively. The result in experiment [5], in experiment [6], in experiment [7] and in experiment [8] was inactive.

For the compound `CC(C)CCN1CCCN(Cc2ccc(C(=O)Nc3ccc(Cl)cc3)cc2)CC1`, the growth inhibition in experiment [1] was 15%; in experiment [4], 94% (active). The inhibition in experiment [2] is 46%; in experiment [3], 4%. Moreover, the outcome in experiment [5], in experiment [6], in experiment [7] and in experiment [8] was inactive.

In the case of `CC(=O)Nc1ccc(C(=O)Nc2cccc(-c3ccc(-c4nc5ccc(C(F)(F)F)cc5[nH]4)cc3)c2)cn1`, the growth inhibition was 100% (active) in experiment [1] and 101% (active) in experiment [4]. In addition, the inhibition in experiment [2] is 46%; in experiment [3], -3%. The result in experiment [5], in experiment [6], in experiment [7] and in experiment [8] was inactive.

Take `Fc1cccc(Nc2nc(NCc3ccc(Cl)c(Cl)c3)nc(Nc3cccc(F)c3)n2)c1`: the growth inhibition in experiment [1] was 7%; in experiment [4], 99% (active). For the same compound, the inhibition in experiment [2] was -5%; in experiment [3], 3%. The outcome in experiment [5], in experiment [6], in experiment [7] and in experiment [8] was inactive.

In the case of `Cc1ccc(CON2C(N)=NC(N)=NC2(C)C)cc1C`, the growth inhibition was 88% (active) in experiment [1] and 92% (active) in experiment [4]. The inhibition in experiment [2] was 64% (active); in experiment [3], -9%. Further, the result in experiment [5], in experiment [6], in experiment [7] and in experiment [8] was inactive.

For the compound `CC(C)NCc1ccc(-c2ccc(NC(=O)c3ccc(Cl)cc3)cc2)cc1`, the values for the growth inhibition in experiment [1] and in experiment [4] were 8% and 90% (active), respectively. Also, the inhibition was 60% (active) in experiment [2] and 3% in experiment [3]. The result in experiment [5], in experiment [6], in experiment [7] and in experiment [8] was inactive.

As to `CCCc1ccc(NC(=O)c2cccc(CN3CCCN(Cc4cccc(C#N)c4)CC3)c2)cc1`, the figures for the growth inhibition in experiment [1] and in experiment [4] were 0% and 85% (active), respectively. For the same compound, the inhibition in experiment [2] was 20%; in experiment [3] it was -4%. In addition, the outcome in experiment [5], in experiment [6], in experiment [7] and in experiment [8] was inactive.

`O=C(Nc1cccc(F)c1)c1ccc(C(=O)NC2CCN(CC3CCCCC3)C2)cc1` (stereo not given): the growth inhibition was 15% in experiment [1] and 96% (active) in experiment [4]. For the same compound, the values for the inhibition in experiment [2] and in experiment [3] were 16% and -3%, respectively. The outcome in experiment [5], in experiment [6], in experiment [7] and in experiment [8] was inactive.

On to `COc1ccc(NC(=O)Nc2ccc(Nc3nc(C)cc(N4CCCC4)n3)cc2)cc1`, for which the growth inhibition in experiment [1] is 100% (active); in experiment [4] it was 101% (active). Besides, the inhibition in experiment [2] is 14%; in experiment [3] it was -2%. For the same compound, the outcome in experiment [5], in experiment [6], in experiment [7] and in experiment [8] was inactive.

As to `c1ccn2c(-c3ncnc(NCc4ccc5c(c4)CCO5)n3)cnc2c1`, the growth inhibition in experiment [1] was 47%; in experiment [4], 86% (active). Also, the inhibition was 12% in experiment [2] and 0% in experiment [3]. The outcome in experiment [5], in experiment [6], in experiment [7] and in experiment [8] was inactive.

As to `c1cnc2ccc(NCc3ccc(-c4ccc(CNC5CCCC5)cc4)cc3)cc2c1`, the growth inhibition in experiment [1] was 21%; in experiment [4], 97% (active). Moreover, the results for the inhibition in experiment [2] and in experiment [3] were 27% and -2%, respectively. For the same compound, the result in experiment [5], in experiment [6], in experiment [7] and in experiment [8] was inactive.

In the case of `O=C(Nc1ccc(OC(F)(F)F)cc1)Nc1ccc([N+](=O)[O-])cc1`, the growth inhibition in experiment [1] and in experiment [4] was 100% (active) throughout. For the same compound, the inhibition was 41% in experiment [2] and 3% in experiment [3]. Moreover, the result in experiment [5], in experiment [6], in experiment [7] and in experiment [8] was inactive.

On to `O=C(Oc1ccc(C2CNCCc3c2cc(OC(=O)c2ccc(O)cc2)c(OC(=O)c2ccc(O)cc2)c3Cl)cc1)c1ccc(O)cc1` (stereo not given), for which the growth inhibition was 60% (active) in experiment [1] and 90% (active) in experiment [4]. The inhibition was -2% in experiment [2] and 0% in experiment [3]. Moreover, the result in experiment [5], in experiment [6], in experiment [7] and in experiment [8] was inactive.

As to `OCCNc1nc(Nc2cccc(O)c2)nc2ccccc12`, the growth inhibition is 55% (active) in experiment [1] and 96% (active) in experiment [4]. For the same compound, the inhibition in experiment [2] and in experiment [3] was 3% throughout. Also, the result in experiment [5], in experiment [6], in experiment [7] and in experiment [8] was inactive.

As to `CN1CCC(Oc2cc(NC(=O)Nc3ccc(-c4ccncc4)c(Cl)c3)ccc2Cl)CC1`, the growth inhibition is 100% (active) in experiment [1] and 99% (active) in experiment [4]. The inhibition in experiment [2] is 23%; in experiment [3], -5%. For the same compound, the result in experiment [5], in experiment [6], in experiment [7] and in experiment [8] was inactive.

As for `COCCCN=C(N)c1ccc(NC(=O)c2ccc(C(=O)Nc3ccc(C(N)=NCCCOC)cc3)cc2)cc1`, the values for the growth inhibition in experiment [1] and in experiment [4] were 99% (active) and 100% (active), respectively. Also, the inhibition was 33% in experiment [2] and -2% in experiment [3]. The result in experiment [5], in experiment [6], in experiment [7] and in experiment [8] was inactive.
